Data on eleven compounds can be found in PubChem BioAssay (NCI).

Compounds without any hit were thinned out: in the full panel of roughly 79,000, 15% have a hit. Values without a mark were called inactive. The source made the active and inactive calls. No stated cut-off is given here; in the data, active means growth inhibition above about 70%; inactive means the rest.

Experiment [1] in a line: NCI Yeast Anticancer Drug Screen. Data for the rad50 strain (AID 155).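 Further: 0% = growth of vehicle-only cultures of the same strain.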 To be noted: S. cerevisiae rad50 strain growth inhibition, stronger effect = higher value. The essentials:
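Cells are treated with compound, grown, and their growth is then scored against vehicle-only cultures of the same repair-deficient yeast strain.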

Experiment [2] can be described thus: NCI Yeast Anticancer Drug Screen. Data for the mec2-1 strain (AID 157). To be noted: S. cerevisiae mec2-1 strain, stronger effect = higher value. A digest of the protocol:
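Strain: mec2-1 (DNA repair/cell cycle alteration). Compound exposure, then growth measured; inhibition expressed relative to vehicle.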

Experiment [3] in a line: NCI Yeast Anticancer Drug Screen. Data for the sgs1 mgt1 strain (AID 161).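 Further: 0% = growth of cultures given vehicle only.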 To be noted: S. cerevisiae sgs1 mgt1 strain, stronger effect = higher value. The essentials: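 Genetically altered yeast, compound exposure, growth inhibition relative to vehicle.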
A short description of experiment [4]: NCI Yeast Anticancer Drug Screen. Data for the cln2 rad14 strain (AID 165).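 Further: 0% = growth equal to vehicle treated cultures.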 The settings on record: S. cerevisiae cln2 rad14 strain, stronger effect = higher value. The essentials:
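Compounds are applied to the cln2 rad14 yeast strain, and growth is then compared with that of vehicle-treated cultures to give inhibition.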

Experiment [5] can be described thus: NCI Yeast Anticancer Drug Screen. Data for the bub3 strain (AID 167). To be noted: S. cerevisiae bub3 mutant strain, stronger effect = higher value. The essentials: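 Part of a panel of yeast mutants defective in DNA damage repair or cell cycle regulation. Each strain is grown with compound, and inhibition is calculated relative to solvent-treated cultures.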
Experiment [6] in a line: NCI Yeast Anticancer Drug Screen. Data for the mlh1 rad18 strain (AID 175). The settings on record: S. cerevisiae mlh1 rad18 strain growth inhibition, stronger effect = higher value. A digest of the protocol:
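Read-out is yeast growth inhibition, calculated against vehicle-only controls. The compound was applied to a strain engineered with DNA damage repair alterations.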

The mark [7] stands for this setting: at 5.0 µM (retest, dose inferred, filed as 0.5).
The mark [8] stands for this setting: at 50.0 µM (retest, dose inferred, filed as 5.0).

In the case of `N#Cc1ccc(Cl)cc1[N+](=O)[O-]`, the growth inhibition is 31% in experiment [1] (setting [7]); 97% (active) in experiment [1] (setting [8]); 90.3% (active) in experiment [1] (at 50.0 µM); 15% in experiment [2] (setting [7]); 98% (active) in experiment [2] (setting [8]); 92% (active) in experiment [2] (at 50.0 µM). The growth inhibition is 36% in experiment [3] (setting [7]); 96% (active) in experiment [3] (setting [8]); 90.8% (active) in experiment [3] (at 50.0 µM); 38% in experiment [4] (setting [7]); 96% (active) in experiment [4] (setting [8]); 91% (active) in experiment [4] (at 50.0 µM). Further, the growth inhibition in experiment [5] (setting [7]) was 52%; in experiment [5] (setting [8]), 97% (active); in experiment [5] (at 50.0 µM) it was 90.2% (active); in experiment [6] (setting [7]), 42%; in experiment [6] (setting [8]) it was 96% (active); in experiment [6] (at 50.0 µM), 90.4% (active).
In the case of `Cn1c(=O)c2c(nnc(-c3ccccc3)[n+]2[O-])n(C)c1=O`, the growth inhibition in experiment [1] (setting [7]) was -3%; in experiment [1] (setting [8]) it was 46%; in experiment [1] (at 50.0 µM), 99.5% (active); in experiment [2] (setting [7]) it was -1%; in experiment [2] (setting [8]) it was 97% (active); in experiment [2] (at 50.0 µM), 99.7% (active). Moreover, the growth inhibition in experiment [3] (setting [7]) was 1%; in experiment [3] (setting [8]), 90% (active); in experiment [3] (at 50.0 µM), 99.7% (active); in experiment [4] (setting [7]), 2%; in experiment [4] (setting [8]) it was 43%; in experiment [4] (at 50.0 µM), 99% (active). The growth inhibition was -3% in experiment [5] (setting [7]); 60% in experiment [5] (setting [8]); 99.6% (active) in experiment [5] (at 50.0 µM); -6% in experiment [6] (setting [7]); 95% (active) in experiment [6] (setting [8]); 99.6% (active) in experiment [6] (at 50.0 µM).
As for `Cn1c2nc(-[n+]3ccc4ccccc4c3)nc-2c([O-])n(C)c1=O`, the growth inhibition in experiment [1] (setting [7]) is 34%; in experiment [1] (setting [8]), 95% (active); in experiment [1] (at 50.0 µM), -9.45%; in experiment [2] (setting [7]), 12%; in experiment [2] (setting [8]), 96% (active); in experiment [2] (at 50.0 µM), 3.55%. For the same compound, the growth inhibition was 15% in experiment [3] (setting [7]); 96% (active) in experiment [3] (setting [8]); -13.1% in experiment [3] (at 50.0 µM); 3% in experiment [4] (setting [7]); 84% (active) in experiment [4] (setting [8]); 49% in experiment [4] (at 50.0 µM). Moreover, the growth inhibition is 8% in experiment [5] (setting [7]); 97% (active) in experiment [5] (setting [8]); 0.2% in experiment [5] (at 50.0 µM); 12% in experiment [6] (setting [7]); 98% (active) in experiment [6] (setting [8]); -3.35% in experiment [6] (at 50.0 µM).
With `CS(=O)(=O)n1c(C(O)c2ccccc2)nc2ccccc21` (stereo not drawn), the growth inhibition was -4% in experiment [1] (setting [7]); 4% in experiment [1] (setting [8]); 8.95% in experiment [1] (at 50.0 µM); 10% in experiment [2] (setting [7]); -1% in experiment [2] (setting [8]); 17.8% in experiment [2] (at 50.0 µM). In addition, the growth inhibition is 2% in experiment [3] (setting [7]); 8% in experiment [3] (setting [8]); 3.1% in experiment [3] (at 50.0 µM); -82% in experiment [4] (setting [7]); -1% in experiment [4] (setting [8]); 27.8% in experiment [4] (at 50.0 µM). Besides, the growth inhibition in experiment [5] (setting [7]) is 5%; in experiment [5] (setting [8]), 38%; in experiment [5] (at 50.0 µM), 5.6%; in experiment [6] (setting [7]) it was 0%; in experiment [6] (setting [8]) it was 1%; in experiment [6] (at 50.0 µM), 14.2%.
Turning to `CN(C)c1ccc(C(c2cc3c(cc2O)OCO3)N2CCCC2)cc1` (stereo not drawn), the growth inhibition was 7% in experiment [1] (setting [7]); 99% (active) in experiment [1] (setting [8]); 99.2% (active) in experiment [1] (at 50.0 µM); 15% in experiment [2] (setting [7]); 99% (active) in experiment [2] (setting [8]); 99.4% (active) in experiment [2] (at 50.0 µM). The growth inhibition is -3% in experiment [3] (setting [7]); 99% (active) in experiment [3] (setting [8]); 99.2% (active) in experiment [3] (at 50.0 µM); -3% in experiment [4] (setting [7]); 99% (active) in experiment [4] (setting [8]); 99.1% (active) in experiment [4] (at 50.0 µM). Also, the growth inhibition in experiment [5] (setting [7]) is 0%; in experiment [5] (setting [8]), 99% (active); in experiment [5] (at 50.0 µM), 99.4% (active); in experiment [6] (setting [7]), -7%; in experiment [6] (setting [8]), 99% (active); in experiment [6] (at 50.0 µM), 99.2% (active).
Regarding `CCCCC#CC(=O)OCCC`, the growth inhibition in experiment [1] (setting [7]) is -1%; in experiment [1] (setting [8]) it was 2%; in experiment [1] (at 50.0 µM) it was 26.6%; in experiment [2] (setting [7]), 0%; in experiment [2] (setting [8]), 2%; in experiment [2] (at 50.0 µM), 15.8%. In addition, the growth inhibition in experiment [3] (setting [7]) was 2%; in experiment [3] (setting [8]), 2%; in experiment [3] (at 50.0 µM), 22.4%; in experiment [4] (setting [7]) it was -1%; in experiment [4] (setting [8]), -1%; in experiment [4] (at 50.0 µM), 85.5% (active). Also, the growth inhibition in experiment [5] (setting [7]) was 1%; in experiment [5] (setting [8]), 0%; in experiment [5] (at 50.0 µM) it was -22.4%; in experiment [6] (setting [7]), -2%; in experiment [6] (setting [8]), -1%; in experiment [6] (at 50.0 µM) it was -9.75%.
As for `O=C1NC(=S)S/C1=C/c1ccc(/C=C2/SC(=S)NC2=O)cc1`, the growth inhibition in experiment [1] (setting [7]) is -16%; in experiment [1] (setting [8]) it was -3%; in experiment [1] (at 50.0 µM), 21%; in experiment [2] (setting [7]) it was -10%; in experiment [2] (setting [8]), -14%; in experiment [2] (at 50.0 µM), 22.6%. The growth inhibition in experiment [3] (setting [7]) was -6%; in experiment [3] (setting [8]), -3%; in experiment [3] (at 50.0 µM) it was 9.45%; in experiment [4] (setting [7]), -19%; in experiment [4] (setting [8]), -22%; in experiment [4] (at 50.0 µM), 58.4%. In addition, the growth inhibition in experiment [5] (setting [7]) was -12%; in experiment [5] (setting [8]), -12%; in experiment [5] (at 50.0 µM), 7.75%; in experiment [6] (setting [7]) it was -15%; in experiment [6] (setting [8]) it was -19%; in experiment [6] (at 50.0 µM), 28.4%.
Take `C=CCOc1c(CCC)cc(CN)cc1CCC`: the growth inhibition was -2% in experiment [1] (setting [7]); 2% in experiment [1] (setting [8]); 4.45% in experiment [1] (at 50.0 µM); -2% in experiment [2] (setting [7]); -6% in experiment [2] (setting [8]); -8.2% in experiment [2] (at 50.0 µM). For the same compound, the growth inhibition was 5% in experiment [3] (setting [7]); 23% in experiment [3] (setting [8]); 24.6% in experiment [3] (at 50.0 µM); 1% in experiment [4] (setting [7]); -7% in experiment [4] (setting [8]); 58.5% in experiment [4] (at 50.0 µM). In addition, the growth inhibition in experiment [5] (setting [7]) was -3%; in experiment [5] (setting [8]), 7%; in experiment [5] (at 50.0 µM), 2.55%; in experiment [6] (setting [7]) it was -1%; in experiment [6] (setting [8]), 11%; in experiment [6] (at 50.0 µM), 49.8%.
As to `CNC(=O)N(C1=NCC(C)S1)c1ccc(C)c(C)c1` (stereo not drawn), the growth inhibition in experiment [1] (setting [7]) was -13%; in experiment [1] (setting [8]) it was 97% (active); in experiment [1] (at 50.0 µM) it was 63.9%; in experiment [2] (setting [7]), -21%; in experiment [2] (setting [8]), 98% (active); in experiment [2] (at 50.0 µM), 74.9% (active). The growth inhibition in experiment [3] (setting [7]) was -36%; in experiment [3] (setting [8]), 95% (active); in experiment [3] (at 50.0 µM), 71.8% (active); in experiment [4] (setting [7]) it was -17%; in experiment [4] (setting [8]), 76% (active); in experiment [4] (at 50.0 µM), 57.2%. For the same compound, the growth inhibition in experiment [5] (setting [7]) was -22%; in experiment [5] (setting [8]), 98% (active); in experiment [5] (at 50.0 µM), 79.2% (active); in experiment [6] (setting [7]), -17%; in experiment [6] (setting [8]), 89% (active); in experiment [6] (at 50.0 µM), 69%.
In the case of `CN(C)C1=NC2=S(SC(Nc3ccccc3)=N2)S1` (stereo not drawn), the growth inhibition in experiment [1] (setting [7]) was -4%; in experiment [1] (setting [8]), 15%; in experiment [1] (at 50.0 µM), 10.8%; in experiment [2] (setting [7]), -7%; in experiment [2] (setting [8]) it was 33%; in experiment [2] (at 50.0 µM), -1%. In addition, the growth inhibition is 10% in experiment [3] (setting [7]); 28% in experiment [3] (setting [8]); -19.1% in experiment [3] (at 50.0 µM); 10% in experiment [4] (setting [7]); 24% in experiment [4] (setting [8]); -0.75% in experiment [4] (at 50.0 µM). The growth inhibition in experiment [5] (setting [7]) is 3%; in experiment [5] (setting [8]), 20%; in experiment [5] (at 50.0 µM), 44%; in experiment [6] (setting [7]), 24%; in experiment [6] (setting [8]) it was 43%; in experiment [6] (at 50.0 µM), -7.4%.
As for `O=c1ccnc(Nc2ccc[nH]c2=S)[nH]1`, the growth inhibition in experiment [1] (setting [7]) is -2%; in experiment [1] (setting [8]), -11%; in experiment [1] (at 50.0 µM) it was 3.2%; in experiment [2] (setting [7]), 0%; in experiment [2] (setting [8]), -7%; in experiment [2] (at 50.0 µM), -3.3%. In addition, the growth inhibition in experiment [3] (setting [7]) is -1%; in experiment [3] (setting [8]) it was -7%; in experiment [3] (at 50.0 µM), 46.2%; in experiment [4] (setting [7]) it was -3%; in experiment [4] (setting [8]) it was -23%; in experiment [4] (at 50.0 µM), 1.4%. In addition, the growth inhibition is 4% in experiment [5] (setting [7]); 1% in experiment [5] (setting [8]); 8.85% in experiment [5] (at 50.0 µM); -3% in experiment [6] (setting [7]); -16% in experiment [6] (setting [8]); 1.85% in experiment [6] (at 50.0 µM).
